Test results: PubChem BioAssay (NCI)
Compounds without any hit were thinned out: in the full panel of roughly 83,000, 20% have a hit.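 For each line, cells grew in 96-well plates with the test compound present at a single concentration for 48 hours.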 Unmarked numbers belong to inactive results. Active and inactive are the calls of the source. How the source made its calls: active means growth percent below 10; inactive means the rest.

These compounds were tested on HL-60(TB) leukemia (assay: NCI-60 one-dose screen, 48 h (100 = growth as untreated, 0 = no growth, -100 = all killed)). Details: 10 µM unless noted.
Work on C#Cc1ccc(NC(=O)Cc2ccc(/C=C/C(=O)c3nccn3C)cc2)cc1 yielded a growth of 16.5%.
O=[N+]([O-])c1ccc(C2CC(c3ccccc3)=Nc3ccccc3S2)cc1 (stereo not given) was tested, and the growth was 36.1%.
COc1cccc(/C=C2\SC(N3CCN(c4ccccn4)CC3)=NC2=O)c1 was tested, and the growth was 95.5%.
With OCc1cccc(F)c1 the growth was 107%.
In the case of Nc1nc2ccccc2c2c(=O)c3cc(F)ccc3sc12, the growth is reported as 99.4%.
With Cc1cc(C(C)(C)CC(C)(C)C)ccc1OCCOCC[N+](C)(C)Cc1ccccc1 the growth was -67.1% (active).
In the case of CC/C(=C(/c1ccc(OCCN(C)C)cc1)c1ccc(OC(=O)CCC(=O)c2c(C)[nH]c(/C=C3\N=C(c4ccc[nH]4)C=C3OC)c2C)cc1)c1ccccc1, the growth is reported as 24.2%.
Cc1nc2ccc(C(=O)NCc3cc(C(=O)O)c(C)o3)cc2nc1C was tested, and the growth was 103%.
CN1CC[C@H](c2c(O)cc(O)c3c(=O)cc(-c4ccccc4Cl)oc23)[C@H](O)C1 was tested, and the growth was -23.1% (active).
In the case of CCOC(=O)Nc1ccc2c(c1)C(=O)N(CC)c1ccccc1O2, the growth is reported as -17% (active).
In the case of CSc1nc2sc3cc(Cl)c(Cl)cc3n2c(=N)c1C#N, the growth is reported as 110%.
With COc1ccc(/C=N/NC(=O)Cn2c(-c3ccc(S(C)(=O)=O)cc3)nc3cc(Cl)ccc32)cc1 the growth was -51.6% (active).
COc1ccc(N=Nc2cc(OC)c(OC)c(OC)c2)cc1 gave a growth of 42.4%.
Work on O=C(COc1cc(O)c2c(=O)cc(-c3ccccc3)oc2c1)Nc1ccccc1C(F)(F)F yielded a growth of 55%.
CC(=O)NNC(=O)c1sc(NC(C)=O)nc1C gave a growth of 101%.
Compound C#C[C@]1(O)CC[C@H]2[C@@H]3CC[C@H]4CC(F)(F)CC[C@]4(C)[C@H]3CC[C@@]21C has a growth of 107%.
For O=C(/C=C\c1ccc(OCCCCCC[P+](c2ccccc2)(c2ccccc2)c2ccccc2)cc1)c1ccc2c(c1)OCCO2, the growth was -13.2% (active).
Compound CCCCOc1nc2cc(Cl)ccc2cc1/C=C/c1cc(/C=C/c2cc3ccc(Cl)cc3nc2OCCCC)n(-c2ccccc2)n1 has a growth of 77.8%.
With C#CC[C@@H]1C[C@]2(C)[C@H]3CC[C@@H]4[C@H]5C(C(=C)C)CC[C@]5(C(=O)NCCCCN)CC[C@@]4(C)[C@]3(C)CC[C@H]2C(C)(C)[C@H]1OC(C)=O (stereo not given in full) the growth was -38.3% (active).
Compound COc1cccc(OC)c1C(=O)N[C@@H]1C(=O)N2[C@@H]1SC(C)(C)[C@@H]2C(=O)O has a growth of 94.3%.
For c1ccc(Nc2ccccn2)cc1, the growth was 64.9%.
O=C1/C(=C\c2ccc(F)cc2)CN(C(=O)c2ccccc2)C/C1=C\c1ccc(F)cc1 gave a growth of 25.6%.
With COc1ccc(/C=C2\CCC/C(=C\c3ccc(OC)c(OC)c3)C2=O)cc1OC the growth was 3.46% (active).
COc1ccc(-c2cnc(SCC(=O)Nc3ccc(-c4nc5ccccc5s4)cc3)n2-c2ccc(OC)cc2)cc1 gave a growth of 106%.
Cc1csc(Nc2nc(-c3cccc(Br)c3)nc(C(Cl)(Cl)Cl)n2)n1 was tested, and the growth was 9.61% (active).
For Cc1cc2ccccc2c2cc3ccccc3cc12, the growth was 49.4%.
With S=C=NP1(N=C=S)=NP(N=C=S)(N=C=S)=NP(N=C=S)(N=C=S)=NP(N=C=S)(N=C=S)=N1 (stereo not given) the growth was 60.7%.
CC(=O)Oc1ccc(Br)cc1C(=O)O gave a growth of 101%.
In the case of O=C1Nc2ccccc2/C1=C/C(=O)c1ccc(N2CCCC2)cc1, the growth is reported as -10.8% (active).
CCCCn1c(=O)[nH]c(N)c(C(c2ccc(F)cc2)c2c(N)[nH]c(=O)n(CCCC)c2=O)c1=O was tested, and the growth was 78.7%.
For NC(Cc1ccc(O)c([N+](=O)[O-])c1)C(=O)O (stereo not given), the growth was 114%.
In the case of O=c1c(Cc2ccc(F)cc2)cc(-c2ccccc2)nn1C/C(=N/O)c1ccccc1, the growth is reported as 24.8%.
CCCc1n(Cc2ccc3ccccc3n2)cc[n+]1Cc1ccc2ccccc2c1 was tested, and the growth was -53.7% (active).
For Nc1ccc2cc(Br)c3ccccc3c2c1, the growth was 45.6%.
With CCCCC1CCCC12NC(=O)NC2=O (stereo not given) the growth was 84.6%.
For CC(=O)/C=C/c1cc2cc(Cl)ccc2[nH]c1=O, the growth was 54.5%.
For Cc1ccc(/C=C2/C(=O)Nc3cc(Cl)c(-c4csc(N)n4)cc32)cc1, the growth was 22.2%.
With O=C1CC(c2ccccc2)Cc2nc3ccc(Cl)cc3cc21 (stereo not given) the growth was -20.7% (active).
With NNCCc1ccc(NC(=O)CCCc2ccc(C(=O)Nc3ccccc3N)cc2)cc1 the growth was 32.6%.
With CC(C)C1=NOC(=O)C1=Cc1cn(-c2ccccc2)nc1-c1ccccc1 the growth was -45.2% (active).
